# From PubChem
# HEK293 tox: cytotoxic compounds in HEK 293 cells; Potency, µM (doses to about 115 µM), for inactives: at the highest dose activity change, negative = cytotoxicity, actives largely listed as inhibitors; HEK 293 viability, ATP luminescence (CellTiter-Glo), 48-72 h; AID 1345083; 94,000 tested, 6.6% active; note: nearly all actives have a fitted effect of over 60% in size
#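 250 HEK 293 cells/well; compound by pintool; incubated 48 or 72 hr at 37 degree Celsius; CellTiter-Glo added, 10 min RT, luminescence imaged.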
# NPR1 antag: antagonists of human natriuretic peptide receptor Npr1; HEK293 hNpr1 GloSensor cGMP, ANP-stimulated luminescence; Potency, µM (series often up to 46.3 µM), inactives show at the highest dose activity change, negative = inhibition, most hits filed as inhibitors; P16066; 76,000 tested, 1.6% active; calls by dose curve; note: nearly all actives have a fitted effect of over 60% in size
#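 HEK293 cells stably expressing human Npr1 and cGMP GloSensor pGS-40F, loaded 2 h with 2% GloSensor reagent, given compound 30 min at room temperature. Luminescence read before and 20 min after 0.1 nM hNppA.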
# 3T3 cytotox: cytotoxic compounds in NIH 3T3 cells. NIH 3T3 viability, CellTiter-Glo ATP luminescence, 48-72 h. 94,000 tested, 4.3% active. Potency, µM (doses to about 96.7 µM), for the others: top-dose activity change, negative = cytotoxicity, usual class: inhibitors; note: nearly all actives have a fitted effect of over 55% in size
#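 NIH 3T3 cells at 400 cells/well received 23 nL of compound by pintool and were incubated 48 or 72 h at 37 °C. Viability was read as ATP-coupled CellTiter-Glo luminescence.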
# GPT2 inh: inhibitors of human GPT2 alanine aminotransferase. Q8TD30. Recombinant GPT2, coupled pyruvate oxidase/HRP Amplex Red fluorescence. Potency, µM (titrated, usually from 57.7 µM), without a hit: top-dose activity change, negative = inhibition, hits mostly inhibitors. 100,000 tested, 0.25% active; note: nearly all actives have a fitted effect of over 60% in size
# Target sequence (Q8TD30 whole entry, looked up): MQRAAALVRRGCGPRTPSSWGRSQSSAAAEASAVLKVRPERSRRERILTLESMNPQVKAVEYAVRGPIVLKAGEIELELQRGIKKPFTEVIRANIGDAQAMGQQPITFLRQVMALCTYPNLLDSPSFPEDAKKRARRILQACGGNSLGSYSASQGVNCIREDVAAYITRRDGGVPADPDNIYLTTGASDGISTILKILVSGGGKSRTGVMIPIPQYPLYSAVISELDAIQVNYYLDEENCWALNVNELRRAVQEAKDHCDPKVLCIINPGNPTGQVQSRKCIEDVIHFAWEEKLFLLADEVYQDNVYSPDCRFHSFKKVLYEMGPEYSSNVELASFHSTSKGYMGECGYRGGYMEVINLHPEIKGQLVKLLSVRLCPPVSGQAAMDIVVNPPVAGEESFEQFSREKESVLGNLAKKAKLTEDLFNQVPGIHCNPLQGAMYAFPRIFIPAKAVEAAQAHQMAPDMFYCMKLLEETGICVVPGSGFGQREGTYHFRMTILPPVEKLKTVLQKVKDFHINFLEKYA
#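 Inhibition is scored from Amplex Red fluorescence generated when pyruvate oxidase and HRP act on pyruvate released by GPT2. Reactions contain 10ng/uL enzyme, 250uM a-KG and 2mM L-alanine and run 30 min at room temperature.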
# FLuc inh: Photinus pyralis luciferase inhibition. 76,000 tested, 2.5% active. P08659. AID 1347043. purified P. pyralis luciferase, luminescence, biochemical. Potency, µM (doses to about 115 µM), hits mostly inhibitors; note: nearly all actives have a fitted effect of over 65% in size
#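 Purified P. pyralis luciferase (10nM final) in 50mM Tris acetate pH 7.5, 10mM Mg acetate, 0.01% Tween-20, 0.05% BSA with 10uM D-luciferin and 10uM ATP. Compounds titrated qHTS. Luminescence imaged on CCD.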
# * hit, by the source's call; i = inactive; ? = inconclusive; . = no result given; ! = a repeat was not active; [ ] = remark or other dose. The list is not random: actives were taken first. Their share in the collection is about 10%. Unless noted, calls come from the whole dose curve; as a rule, active = well fitted curve in the direction sought with a large enough effect; inconclusive = small, poorly fitted or top-dose-only effect, or another doubt; inactive = no such curve, though single readings can be large; an effect the other way counts as inactive or inconclusive. % is set by controls: 0 for no effect and ±100 for the full control effect; potency is the fitted concentration of half-maximal effect.
SMILES,HEK293 tox,NPR1 antag,3T3 cytotox,GPT2 inh,FLuc inh
COc1ccc2c(c1)OCC(CNC(=O)c1cc(-c3ccncc3)n[nH]1)C2 (configuration not stated),?,-9%,?,1%,i
COCCn1nnnc1C1CC2(CCOCC2)C(=O)N1Cc1ccc(C)c(C)c1 (configuration not stated),-6%,.,-21%,?,.
COc1cccc(C(=O)N2CCOc3ccc(CN4CCc5ccccc5C4)cc3C2)c1,45µM*,-4%,?,-23%,i
CC(=O)Nc1ccc(CN(C)Cc2ccccc2C(F)(F)F)cc1,89µM*,-4%[70.6 µM],?,i,i
O=C([C@H]1CCCN1[S+](=O)([O-])c1cccs1)N1CCC(N2CCOC2=O)CC1,i,.,1%,i,.
Cn1cc(-c2cnc3[nH]cc(CC(=O)NC4CCC4)c3c2)cn1,?,-2%[70.6 µM],32µM*,5%[88.5 µM],i
Cc1noc(C)c1C(=O)N1Cc2ccccc2CC2(CCN(C)C2)C1 (configuration not stated),79µM*,.,79µM*,i,.
CCN1CCN(C(=O)c2ccc3nc(-c4ccncc4)oc3c2)CC1,-18%[172 µM],.,-10%[138 µM],-2%[88.5 µM],.
COCC(=O)Nc1cc(C2CC2)nn1-c1ccccc1,-25%[172 µM],.,?,i,.
O=C(Nc1ncc(-c2cccc(F)c2)c2c1OCC2)c1ccc(F)c(Cl)c1,35µM*,-13%[70.6 µM],?,i,i
COc1ccc(N2Cc3c(ncnc3N3CCC(O)CC3)N(C)CC2=O)cc1,i,5%,-15%,i,i
O=C1NCc2ccccc2CC12CCN(Cc1ccccc1C(F)(F)F)C2 (configuration not stated),?,.,?,i,.
Cc1noc(-c2cn(C3CCN(C(=O)C(C)Oc4ccc(Cl)cc4)CC3)nn2)n1 (configuration not stated),-8%,2%,?,i,i
CCn1cc(S(=O)(=O)N2CC(c3nc(CCOc4cccc(C)c4)no3)C2)cn1,?,.,?,-8%,.
O=C(c1cccs1)N1CCCn2cc(-c3ccccc3F)nc21,?,-4%,-6%,-4%,22µM*
C[S+](=O)([O-])Nc1cccc(Nc2cnc3ccc(-c4ccc(F)cc4)nn23)c1,79µM*,-21%[70.6 µM],?,?,?
COc1ccc(-c2ccc(CN)cc2)cc1,?,.,?,3%[88.5 µM],.
CN1C[C@H](NCc2cccc(Cl)c2)CCC[C@@H](C(=O)NCc2cc(F)cc(F)c2)CC1=O,45µM*,5%,?,i,i
COc1cccc(-c2c(C(=O)NCC(C)C)nc3sccn23)c1,-6%[172 µM],.,-22%[138 µM],i,.
CC(C)C(=O)N1Cc2ccccc2CC2(CCCN(Cc3ccccn3)C2)C1 (configuration not stated),-13%,.,-3%,i,.
CC(C)c1noc(-c2ccn3c(CNC(=O)c4cccc(N(C)C)c4)nnc3c2)n1,?,-9%,?,i,28µM*
Cc1ccc(C)c(S(=O)(=O)N2CCCC(Cn3c(C)nc4cccnc43)C2)c1 (configuration not stated),40µM*,?,25µM*,i,i
COC1CCN(C(=O)Cc2c[nH]c3ncc(-c4cnn(C)c4)cc23)CC1,?,6%[70.6 µM],45µM*,2%[88.5 µM],i
O=C(CCc1cccnc1)N1CCCC(CCc2cccc(F)c2)C1 (configuration not stated),?,-21%,?,5%,?
COc1ccc(CC(=O)N2Cc3ccccc3CC3(CCN(C)CC3)C2)cc1,-9%,.,-10%,i,.
SMILES,HEK293 tox,NPR1 antag,3T3 cytotox,GPT2 inh,FLuc inh
O=C(NCCN[S+](=O)([O-])c1cccc(C(F)(F)F)c1)c1ccc(-c2cccc(C(F)(F)F)c2)cc1,40µM*,.,28µM*,.,.
COc1ccc(C(=O)NC2CCN(Cc3cccc(-c4ccc(F)c(F)c4)c3)CC2)cc1,?,.,22µM*,?,.
COc1ccc2[nH]c3c(c2c1)CCNC31CCN(C(=O)C2CCCC2)CC1,?,3%,?,-12%,i
COc1ccc(Cl)cc1-c1ccc2c(c1)C(=O)N1C[C@@H](NS(=O)(=O)c3ccc(F)cc3)C[C@H]1C(=O)N2,35µM*,-28%,?,-12%,i
Cc1cc(Cl)ccc1-c1ccccc1C=O,?,.,112µM*,-11%[88.5 µM],.
O=C1c2cnc(-c3ccc(F)cc3F)nc2OCCN1Cc1ccc(F)cc1F,?,5%[70.6 µM],-2%[138 µM],-11%[88.5 µM],i
Cc1ccc(CCN2CCCC23Cc2ccccc2CNC3=O)cc1 (configuration not stated),?,.,?,i,.
CCC1Oc2ccc(NC(=O)c3cccc(OC)c3)cc2CN(Cc2ccccc2)C1=O (configuration not stated),45µM*,-23%,?,-15%,i
Cc1ccc([S+](=O)([O-])NC2CCN(Cc3cccc(-c4ccc(F)c(F)c4)c3)CC2)cc1,22µM*,.,16µM*,?,.
O=C(Nc1ccc2c(c1)CCC2)C1CCN(C(=O)c2ncn3c2COC(c2ccc(F)cc2)C3)CC1 (configuration not stated),7%,1%,i,i,28µM*
O=C(CN1CCCc2nc(-c3ccccc3)ncc2C1=O)N1CCOCC1,?,.,-33%,i,.
COc1ccc(OC)c(C(O)Cn2ccn3nc(-c4ccc(C(C)C)cc4)cc3c2=O)c1 (configuration not stated),32µM*,?,-9%,i,?
CN1Cc2ncnc(NCCc3ccccc3)c2CN(C2CCC2)C1=O,63µM*,0%[70.6 µM],?,-16%[88.5 µM],i
Cn1ccc(NC(=O)c2cc(Oc3ccc(C(=O)N4CCC4)c(F)c3)c3c(c2)OC(C)(C)C3)n1,.,.,.,i,.
COc1ccc(CN2CC[C@H](c3nc4ccc(C)cc4[nH]3)C2)cc1,79µM*,0%[70.6 µM],79µM*,1%[88.5 µM],i
Cn1ncc2c(C(=O)N3CCCC3)cc(-c3ccccc3C(F)(F)F)nc21,-28%,.,-26%,.,.
CC1(CCCCc2ccccc2)COc2ccc(C(=O)NCCN3CCOCC3)cc2N1 (configuration not stated),89µM*,-2%[70.6 µM],79µM*,-7%[88.5 µM],i
COc1cccc(-c2cc3c(=O)n(CCNC(=O)Cc4ccsc4)ccn3n2)c1,?,-3%,-25%,i,28µM*
COc1ccc(C(=O)N2CCC3(C2)C(=O)N(CCc2ccccc2)c2ccccc23)cc1 (configuration not stated),40µM*!,?,?,3%,i
Cc1ncsc1C(=O)N1CCNc2cnc(Nc3cccc(C(F)(F)F)c3)nc2C1,?,?,?,-13%,i
